From PubChem
Compounds with a hit are over-represented: about 1.2% of the library has one in this group of screens.
LmPK inhibitor – inhibitors of Leishmania mexicana pyruvate kinase; purified LmPK, Kinase-Glo ATP luminescence, 1 h; 290,000 tested, 0.37% active; Potency, µM (doses to about 57.5 µM), for inactives: at the highest dose activity change, negative = inhibition, usual class: inhibitors; further: potency means the concentration at half of the fitted maximal effect; on the % scale 0 is the no-effect control and ±100 the full control effect
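Purified LmPK (0.1 nM) with 0.5 mM PEP and 0.1 mM ADP in imidazole buffer pH 7.2 with MgCl2/KCl, 1 h at room temperature. ATP formed was read by luciferase luminescence and normalized to no-enzyme and uninhibited controls.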
AMA1 RON2 block – inhibitors of Plasmodium falciparum AMA1-RON2 interaction; AlphaScreen AMA1-biotinylated RON2 peptide binding; AID 720542; 360,000 tested, 0.2% active; Potency, µM (titrated, usually from 58.2 µM), without a hit: at the top dose activity change, negative = inhibition, most hits filed as inhibitors;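 further: potency means the concentration at half of the fitted maximal effect; 0% = vehicle wells and -100% = peptide control; nearly all actives have a fitted effect of over 45% in size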
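AMA1 (3D7) with his tag at 25 nM final met compounds first, then biotinylated RON2 peptide at 25 nM; detection used donor plus acceptor beads, 10 µg/mL apiece, read by AlphaScreen after 30 min at room temperature.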
NS1 function inh – influenza NS1 inhibition | Potency, µM (top dose mostly 46.1 µM), for inactives: top-dose activity, positive = more growth | AID 2326 | 270,000 tested, 0.4% active; calls by dose curve; further: potency means the concentration at half of the fitted maximal effect; actives are rising curves; nearly all actives have a fitted effect of over 50% in size
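A cell-based growth assay was used: compounds that relieve NS1-induced slow growth of budding yeast raise OD600. Assay medium was yeast nitrogen base with ammonium sulphate and -URA supplement, pH 6.0, with 2% galactose.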
TbPYK inhibitor – inhibitors of Trypanosoma brucei pyruvate kinase | Q57TT1 | TbPYK enzyme, Kinase-Glo Plus ATP luminescence, 45 min | Potency, µM (titrated, usually from 76.8 µM), for inactives: at the highest dose activity, negative = inhibition, usual class: inhibitors | 410,000 tested, 0.12% active | AID 624173; further: potency means the concentration at half of the fitted maximal effect; on the % scale 0 is the no-effect control and ±100 the full control effect; nearly all actives have a fitted effect of over 50% in size
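Luminescent Kinase-Glo Plus end-point after 45 min room-temperature reaction of T. brucei pyruvate kinase started with 130 uM ADP (final). Buffer TEA 50 mM pH 7.2 with KCl, MgCl2, BSA, Tween-20; titration-based qHTS with fitted concentration-effect curves.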
Giardia FBPA inh – inhibitors of Giardia lamblia fructose-1,6-bisphosphate aldolase | Potency, µM (titrated, usually from 59.6 µM), inactives show top-dose activity, negative = inhibition, usual class: inhibitors | AID 2451 | purified Giardia FBPA | 290,000 tested, 0.71% active | A8B2U2; further: potency means the concentration at half of the fitted maximal effect; on the % scale 0 is the no-effect control and ±100 the full control effect; nearly all actives have a fitted effect of over 55% in size
Target sequence (A8B2U2 whole entry, looked up): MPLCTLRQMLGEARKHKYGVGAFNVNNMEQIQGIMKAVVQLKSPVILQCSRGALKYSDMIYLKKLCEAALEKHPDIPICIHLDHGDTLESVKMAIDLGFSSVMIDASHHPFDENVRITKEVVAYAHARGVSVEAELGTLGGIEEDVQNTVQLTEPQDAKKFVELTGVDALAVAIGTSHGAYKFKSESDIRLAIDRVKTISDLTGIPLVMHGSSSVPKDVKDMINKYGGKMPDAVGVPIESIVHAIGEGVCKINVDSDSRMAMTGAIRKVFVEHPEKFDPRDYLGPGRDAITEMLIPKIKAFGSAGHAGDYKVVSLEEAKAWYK
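Giardia FBPA (40 nM reagent) was preincubated 10 min at RT with compound (up to 57.5 uM final), then substrate plus GAPDH/TPI/NAD/arsenate coupling system with diaphorase/resazurin was added; resorufin fluorescence (525/598 nm) was read after 20 min.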
Flu NS1 inh – validation of influenza NS1 protein function inhibitors | shares compounds with NS1 function inh | influenza NS1 function cell assay, 15-point titration | 1,400 tested, under 10 active | AID 492980 | activity change, negative = inhibition, % at 32.9 µM; calls by dose curve; further: 0% is about no effect
Flu PR8 replic – influenza NS1 inhibitors: inhibition of influenza A/PR/8/34 replication; AID 504647; virus titer (log TCID50), log10 TCID50 at 5 µM; shares compounds with NS1 function inh; 95 tested, 30% active; MDCK infected influenza A/PR/8/34, virus titer TCID50; active compounds read low; call rule not given here
The depositor's hits bear a star; ? = inconclusive; · = not tested or not shown; [ ] = dose if it differs, or a comment. Unless noted, the call rests on the fitted dose curve; in most records, active means well fitted curve in the direction sought with a large enough effect; inconclusive means small, poorly fitted or top-dose-only effect, or another doubt; inactive means no such curve, though single readings can be large; an effect the other way counts as inactive or inconclusive.

SMILES | LmPK inhibitor | AMA1 RON2 block | NS1 function inh | TbPYK inhibitor | Giardia FBPA inh | Flu NS1 inh | others
Oc1ccc2ccccc2c1-c1sc(Nc2ccccc2)n[n+]1-c1ccc(F)cc1 | -0.7% | 61.6% | ? | -8.7% | 0.5% | -26.2
Cn1cc(C[C@H](C(=O)O)N2C(=O)c3ccc(C(=O)O)cc3C2=O)c2ccccc21 | · | · | · | · | 0.7% | ·
COc1ccc(C(=O)Nc2nc3c(s2)CCCC3)cc1S(=O)(=O)N1CCCc2ccccc21 | 0.0% | -4.0% | 12.6µM* | -3.7% | 0.3% | -4.8
O=C(CSc1nc2ccccc2c(=O)n1-c1ccc(F)cc1)Nc1cc(S(=O)(=O)N2CCOCC2)ccc1Cl | 3.9% | 2.4% | 12.6µM* | -6.8% | 0.0% | 5.7
O=C(O)CC1=C(O)C(=O)N(c2ccccc2)C1c1ccc(Br)cc1 (stereo unspecified) | 2.7% | 8.0% | 7.94µM* | 2.5% | 14.3% | 26.2
COc1ccc(CC(=O)Nc2ccc(OC)nc2)cc1 | -1.6% | 9.7% | · | 21.7% | -3.0% | ·
O=C(O)Cc1c[nH]c2ccc(F)cc12 | · | · | -3.8% | · | · | ·
CC(Nc1nc(-c2cccc(Br)c2)cs1)c1nc2cc(Cl)c(N3CCCCC3)cc2n1CCOCCO (stereo unspecified) | -0.6% | 38.1% | 10µM* | 1.7% | ? | -8.8
O=C(NCc1n[nH]c(=S)n1-c1cccc(Cl)c1)c1ccc(S(=O)(=O)N2CCCCC2)cc1 | 11.9% | 38.4% | ? | ? | -2.2% | ·
Cc1ccccc1-c1nnc(SCC(=O)Nc2ccc3c(c2)OCCO3)n1N | 0.1% | -3.9% | 6.2% | -0.6% | -2.3% | ·
COc1ccc(C(=O)c2ccc(C)cc2)c(OC)c1OC | · | 5.1% | · | -0.8% | · | ·
CCCC(C)C(=O)Nc1nc(C)c(-c2csc(Nc3ccc(Cl)cc3)n2)s1 (stereo unspecified) | -0.7% | 16.3% | 4.47µM* | -0.8% | 0.2% | -9.9
C(=NN1CCCCCC1)c1ccccc1 | · | -18.6% | · | -19.3% | · | ·
Cc1cc(-c2nnc(SCC(=O)Nc3ccccc3C(F)(F)F)n2N)n[nH]1 | 1.8% | 0.0% | 5.0% | -19.2% | 6.9% | ·
O=C(CSc1nnc(-c2ccc(O)cc2)n1-c1ccccc1)CC(=O)Nc1ccccc1 | 0.9% | 17.0% | 10µM* | -16.5% | 7.6% | 22.9
C/C(=N/NC(=O)Cc1cc(=O)[nH][nH]1)c1ccc([N+](=O)[O-])cc1 | 3.0% | 21.8% | 12.6µM* | -7.9% | -0.6% | ?
COc1ccc2c(c1)CC(C(=O)NCCCN1CCN(c3cccc(Cl)c3)CC1)CO2 (stereo unspecified) | · | · | · | -8.4% | · | ·
CCN(C(=O)c1ccccc1)c1ccc([N+](=O)[O-])cc1 | -0.2% | -12.4% | -2.1% | -4.1% | 11.0% | ·
CCCN1C(=O)c2cc(C(=O)Nc3ccc(OC)c(OC)c3)ccc2C1Nc1ccc(OC)c(OC)c1 (stereo unspecified) | 0.5% | -21.0% | · | -2.8% | -15.8% | ·
COc1cc(NC(=O)O[C@@H]2C(=O)c3cc(Br)ccc3O[C@H]2c2ccc3c(c2)OCO3)cc(OC)c1OC | · | · | · | · | -0.9% | ·
COc1ccc(/C=N/NC(=O)c2ccc(CN3c4cccc5cccc(c45)S3(=O)=O)cc2)cc1 | -0.9% | 21.9% | ? | -0.7% | -6.5% | ·
COc1ccc(Br)cc1CNC(=O)CCCn1c(=O)c2cccn2c2ccccc21 | · | · | · | 0.6% | · | ·
COc1ccc(S(=O)(=O)c2cn(CC(=O)Nc3ccccc3)c3ccc(Cl)cc3c2=O)cc1 | · | · | · | -0.4% | · | ·
O=C(CSc1ccc(Cl)cc1)NC1=NN(c2ccccc2)C(=O)C1 | 3.5% | 38.4% | 11.2µM* | 1.4% | 2.2% | 24.2
C[C@@]1(C(NS(=O)(=O)c2cccc3cccnc23)c2ccc(-c3ccccc3)cc2)C[C@H]1C1CCCCC1 (stereo partly specified) | · | · | · | · | -0.1% | ·
SMILES | LmPK inhibitor | AMA1 RON2 block | NS1 function inh | TbPYK inhibitor | Giardia FBPA inh | Flu NS1 inh | others
Cc1c(Cl)c(-c2n[nH]c(=S)n2Cc2ccco2)nn1C | ? | 8.2% | 2.7% | ? | -8.7% | ·
O=C1C(c2ccncc2)=C(O)c2ccccc21 | ? | -8.1% | 0.251µM* | -5.0% | -4.2% | -3.2
N/C(=N\OC(=O)c1ccc(=O)n(Cc2ccccc2)c1)c1ccccn1 | -4.3% | 51.1% | -2.9% | 0.6% | 1.4% | ·
COc1ccc(S(=O)(=O)N2CCC(N3CCCCC3)CC2)cc1 | 0.2% | -20.4% | 1.12µM* | -7.6% | -21.1% | 11.3
Cc1sc2ncnc(SCC(=O)c3ccc(Cl)s3)c2c1C | -2.2% | · | 7.08µM* | · | 2.1% | 3.8
CCC1c2ccc(C)n2CCN1C(=O)Nc1ccccc1OC (stereo unspecified) | 6.7% | 10.1% | 15.8µM* | 1.1% | ? | 2.9
CCOC(=O)N1CCC(c2nc(C)sc2C(=O)O)CC1 | 0.7% | 1.8% | ? | -6.8% | 1.4% | -3.3
Cc1nc2c(c(SCC(=O)Nc3ccccc3C(F)(F)F)n1)CCC2 | · | · | · | 0.0% | · | ·
NC(=O)[C@@H]1CC2(CC(c3cccc(NC(=O)CC(c4ccccc4)c4ccccc4)c3)=NO2)CN1C(=O)c1ccc(Cl)cc1 (stereo partly specified) | 5.9% | 4.4% | 3.98µM* | 4.0% | 0.9% | -0.1
COc1cc2c(Nc3ccc(Br)cc3F)ncnc2cc1OCC1CCN(C)CC1 | · | · | · | -3.2% | · | ·
Cc1cc(OCc2ccc(C(=O)NN=C3CCCC3)cc2)ccc1Cl | -1.4% | -2.5% | 14.1µM* | -3.6% | 14.7% | ?
CN1CCN(CN2C(=O)C3C4C=CC(C3C2=O)C2C3C(=O)N(CN5CCN(C)CC5)C(=O)C3C42)CC1 (stereo unspecified) | · | · | -13.2% | · | · | ·
Cc1cccc(-c2[nH]ncc2-c2ccc3ncccc3n2)n1 | · | · | · | 1.7%[157 µM] | · | ·
O=C(Nc1cccc2ccccc12)c1ccccc1NS(=O)(=O)c1cccc2cccnc12 | -1.2% | 4.1% | 11.2µM* | 2.9% | 8.5% | ?
COc1ccc(C(=O)NCC(c2cccnc2)N2CCN(c3ccc(F)cc3)CC2)cc1 (stereo unspecified) | · | · | · | -0.7% | · | ·
Cc1ccc(C(=O)CSc2nn3c(=O)c(C(C)(C)C)nnc3s2)cc1 | 5.5% | 1.3% | 19.6% | 1.0% | 11.6% | ·
CC(NC(CCc1ccccc1)C(=O)O)C(=O)N1CCCC1C(=O)O (stereo unspecified) | · | · | · | -6.6% | · | ·
